# Reference: PubChem BioAssay (NCATS)
# Values without a mark were called inactive. Inconclusive results are not listed. Entries that show only a call come without a potency. The source made the active and inactive calls. Calls come from the whole dose curve; as a rule, active = well fitted curve in the direction sought with a large enough effect; inconclusive = small, poorly fitted or top-dose-only effect, or another doubt; inactive = no such curve, though single readings can be large; an effect the other way counts as inactive or inconclusive.
# Columns and labels:
# [1] = tested on: Zika virus NS2B-NS3 protease (linked construct); assay: Primary screen NINDS Rhodamine qHTS for Zika virus inhibitors (AID 1347160); note: nearly all actives have a fitted effect of over 55% in size
# Method in brief: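 Enzyme (25 nM, linked NS2B-NS3) was preincubated 15 min with compound in 10 mM Tris-HCl pH 8.0, 0.01% Tween 20. Rhodamine110 substrate (1.5 microM) was then added and fluorescence read at start and after 15 min.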
# [2] = target: Calcium and integrin-binding protein 1 (Homo sapiens) (UniProt Q99828); assay: Primary qHTS for Identification of Calcium Integrin Binding Protein 1 (CIB1) Competitor (AID 1508620);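 note: GST tagged CIB1 binding a fluorescein labelled alphaIIb integrin peptide tracer; top concentration of the series differs between compounds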
# Calcium and integrin-binding protein 1 (Homo sapiens), sequence (Q99828 whole entry, looked up): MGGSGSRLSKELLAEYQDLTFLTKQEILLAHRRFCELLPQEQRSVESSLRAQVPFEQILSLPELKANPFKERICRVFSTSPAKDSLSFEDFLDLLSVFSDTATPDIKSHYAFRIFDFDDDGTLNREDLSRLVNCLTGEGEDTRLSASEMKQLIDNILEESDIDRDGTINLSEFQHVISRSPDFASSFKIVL
# Method in brief: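 Fluorescence polarization competition: CIB1-GST (1 uM final) preincubated with compound 15 min at room temperature, then FITC-labeled alphaIIb peptide (100 nM final) added for another 15 min. Polarization read at Ex 480/Em 540.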
# [3] = target: Glutathione peroxidase 1 (Homo sapiens) (UniProt P07203); assay: Primary qHTS Assay for Inhibitors of Recombinant Selenoprotein Glutathione Peroxidase 1 (GPX1) (AID 1845191); note: nearly all actives have a fitted effect of over 65% in size
# Glutathione peroxidase 1 (Homo sapiens), sequence (P07203 whole entry, looked up): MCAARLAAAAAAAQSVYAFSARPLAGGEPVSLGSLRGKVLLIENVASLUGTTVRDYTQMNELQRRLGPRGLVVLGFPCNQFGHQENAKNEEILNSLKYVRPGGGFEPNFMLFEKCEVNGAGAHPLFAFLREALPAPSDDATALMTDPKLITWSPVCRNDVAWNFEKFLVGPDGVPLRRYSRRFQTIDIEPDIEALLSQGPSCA
# Method in brief: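 GPX1 10 nM, GR 100 nM, GSH 1 mM, NADPH 0.5 mM, CHP 0.5 mM (final). 30-min cpd preincubation, RT. Ex340/Em450 read t=0, t=15 min.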
# [4] = target: Phospholipid hydroperoxide glutathione peroxidase GPX4 (Homo sapiens) (UniProt P36969); assay: Primary qHTS Assay for Inhibitors of Recombinant Selenoprotein Glutathione Peroxidase 4 (GPX4) (AID 1845192); note: nearly all actives have a fitted effect of over 65% in size
# Phospholipid hydroperoxide glutathione peroxidase GPX4 (Homo sapiens), sequence (P36969 whole entry, looked up): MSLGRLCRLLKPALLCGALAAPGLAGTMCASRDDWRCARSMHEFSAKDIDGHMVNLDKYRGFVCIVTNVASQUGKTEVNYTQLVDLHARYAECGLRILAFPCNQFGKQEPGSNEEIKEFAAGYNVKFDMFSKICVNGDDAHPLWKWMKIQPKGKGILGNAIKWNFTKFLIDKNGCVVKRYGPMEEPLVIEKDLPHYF
# Method in brief: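 qHTS, GR-coupled: GPX4 200 nM + cpd 30 min RT → GSH 1 mM, NADPH 0.5 mM, GR 100 nM → CHP 0.5 mM start; fluor 340/450 at t0 and t15 min; no-enzyme wells as control.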
# [5] = target: Luciferin 4-monooxygenase (Photinus pyralis) (UniProt P08659); assay: Primary firefly luciferase (FLuc) qHTS assay for identification of artifact compounds. (AID 1845220); conditions: outcome: dose series up to 54.1 µM unless noted; note: nearly all actives have a fitted effect of over 60% in size
# Method in brief: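 In this counter-screen for luciferase artifacts, test compounds met substrate (10 uM each luciferin and ATP) before 10 nM enzyme started the reaction. Light output was measured 5 min later.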
# [6] = Primary fluorescence-based thiol-reactive (MSTI) qHTS assay for identification of artifact compounds. (AID 1845221); note: nearly all actives have a fitted effect of over 65% in size; note: potency is the fitted concentration of half-maximal effect
# Method in brief: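 MSTI probe at 4 uM final in 2% DMSO/PBS pH 7.4; compounds, 1 h at room temperature in dark. Fluorescence Ex/Em 525/598 nm, normalised to Acetyl-MSTI and MSTI, fitted to 4-parameter Hill.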
# [7] = tested on: Nanoluciferase (engineered Oplophorus gracilirostris luciferase); assay: Primary Nanoluciferase (NLuc) qHTS assay for identification of artifact compounds. (AID 1845222);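 note: NLuc secreted into diluted conditioned medium of S16 cells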
# Method in brief: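 Using secreted nanoluciferase in S16 culture medium (0.22 um filtered, 1:55 dilution), compounds were preincubated 15 min at RT. Signal was generated with Nano-Glo reagent (1:100) over 5 min.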
# [8] = Primary redox qHTS assay for identification of artifact compounds. (AID 1845223)
# Method in brief: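 Redox-cycling detection via DTT (250 uM final) oxidation coupled to Amplex Red (25 uM)/HRP (250 mU/mL) in HBSS. 15 min preincubation plus 30 min after DTT, room temperature. Ex/Em 525/598 nm; 4-parameter Hill fit against DMSO and 10 uM DA3003.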
# [9] = tested on: CRL-7250; assay: Cytotoxic Profiling of Annotated Libraries Using Quantitative High-Throughput Screening (AID 1296008); conditions: Five cell lines viability, CellTiter-Glo ATP luminescence, 48-72 h; max response: hits give low values; note: nearly all actives have a fitted effect of over 60% in size; note: potency is the fitted concentration of half-maximal effect
# Method in brief: (§1)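 Compounds were pin-transferred onto cells and incubated 48 or 72 hr at 37 degree Celsius, 95% humidity. CellTiter-Glo was added, plates sat 10 min at room temperature, then ATP-coupled luminescence was imaged as the viability read-out.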
# [10] = tested on: NIH3T3; assay: as above; conditions: Five cell lines viability, CellTiter-Glo ATP luminescence, 48-72 h; max response: hits give low values
# Method in brief: as §1
# [11] = tested on: C33A; assay: Primary qHTS to identify gynecologic anti-cancer compounds using libraries of approved drugs and bioactive compounds (AID 1345084); conditions: Gynecologic cancer cell panel viability, ATPlite luminescence, 48 h; series mostly up to 57.5 µM; note: nearly all actives have a fitted effect of over 55% in size; note: potency is the fitted concentration of half-maximal effect
# Method in brief: (§2)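 Cells, 1,000 per well, plated 16 h, then exposed 48 h at 37 C to compounds. Viability by ATPlite luminescence after 15 min at room temperature.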
# [12] = tested on: CASKI; assay: as above; conditions: Gynecologic cancer cell panel viability, ATPlite luminescence, 48 h; series mostly up to 57.5 µM
# Method in brief: as §2
# [13] = tested on: Es-2; assay: as above; conditions: Gynecologic cancer cell panel viability, ATPlite luminescence, 48 h; series mostly up to 57.5 µM
# Method in brief: as §2
# [14] = tested on: JEG-3; assay: as above; conditions: Gynecologic cancer cell panel viability, ATPlite luminescence, 48 h; series mostly up to 57.5 µM
# Method in brief: as §2
# [15] = tested on: OV90; assay: as above; conditions: Gynecologic cancer cell panel viability, ATPlite luminescence, 48 h; series mostly up to 57.5 µM
# Method in brief: as §2
# [16] = tested on: CAOV3; assay: as above; conditions: Gynecologic cancer cell panel viability, ATPlite luminescence, 48 h; series mostly up to 57.5 µM
# Method in brief: as §2
# [17] = tested on: Tov112D; assay: as above; conditions: Gynecologic cancer cell panel viability, ATPlite luminescence, 48 h; series mostly up to 57.5 µM
# Method in brief: as §2
# [18] = tested on: Hek293T; assay: as above; conditions: Gynecologic cancer cell panel viability, ATPlite luminescence, 48 h, control line for the selectivity index; series mostly up to 57.5 µM
# Method in brief: as §2
# [19] = tested on: PA-1; assay: as above; conditions: Gynecologic cancer cell panel viability, ATPlite luminescence, 48 h; series mostly up to 57.5 µM
# Method in brief: as §2
# [20] = tested on: Tov-21-G; assay: as above; conditions: Gynecologic cancer cell panel viability, ATPlite luminescence, 48 h; series mostly up to 57.5 µM
# Method in brief: as §2
structure (smiles),measurement,setting,value
C[C@]12CC[C@H](O)C[C@@H]1CC[C@@H]1[C@@H]2CC[C@]2(C)[C@@H](C3=CC(=O)OC3)CC[C@]12O,Potency,[1],inactive
same,Potency,[2],inactive
same,Potency,[3],inactive
same,Potency,[4],inactive
same,outcome,[5],inactive
same,Potency,[6],inactive
same,Potency,[7],inactive
same,Potency,[8],inactive
same,Potency,[9],4530 nM (active)
same,max response,[10],3.54%
same,Potency,[11],7940 nM (active)
same,Potency,[12],inactive
same,Potency,[13],8910 nM (active)
same,Potency,[14],inactive
same,Potency,[15],inactive
CCCCCCC1C(=O)O[C@H](C)[C@H](NC(=O)c2cccc(NC=O)c2O)C(=O)O[C@@H](C)[C@@H]1OC(=O)CC(C)C (stereo not given in full),Potency,[2],inactive
same,Potency,[4],inactive
same,outcome,[5],inactive
same,Potency,[6],1890 nM (active)
same,Potency,[7],inactive
same,Potency,[9],580 nM (active)
same,Potency,[16],3160 nM (active)
same,Potency,[12],1000 nM (active)
same,Potency,[13],355 nM (active)
same,Potency,[14],inactive
same,Potency,[15],355 nM (active)
same,Potency,[17],inactive
O=S(=O)(c1ccccc1F)N1CCOc2c(N3CCNCC3)cccc21,Potency,[1],inactive
same,Potency,[2],inactive
same,Potency,[3],inactive
same,Potency,[4],inactive
same,outcome,[5],inactive
same,Potency,[6],inactive
same,Potency,[7],inactive
same,Potency,[8],inactive
same,max response,[9],2.13%
same,max response,[10],2.22%
same,Potency,[11],inactive
same,Potency,[12],inactive
same,Potency,[13],inactive
same,Potency,[18],inactive
same,Potency,[14],inactive
same,Potency,[15],inactive
same,Potency,[19],inactive
same,Potency,[20],inactive
same,Potency,[17],inactive
CC12Cc3cn[nH]c3C=C1CCC1C2CCC2(C)C1CCC2(C)O (stereo not given),Potency,[1],inactive
same,Potency,[2],inactive
same,Potency,[3],inactive
same,Potency,[4],inactive
same,outcome,[5],inactive
same,Potency,[6],inactive
same,Potency,[7],inactive
same,Potency,[8],inactive
same,outcome,[9],inactive
same,max response,[10],-0.979%
same,Potency,[11],inactive
same,Potency,[16],inactive
same,Potency,[12],inactive
same,Potency,[13],inactive
same,Potency,[18],inactive
same,Potency,[14],inactive
same,Potency,[15],inactive
same,Potency,[19],inactive
same,Potency,[20],inactive
same,Potency,[17],inactive
O=C(N[C@H]1CN2CCC1CC2)c1cc2cccc(Cl)c2s1,Potency,[1],inactive
same,Potency,[3],inactive
same,outcome,[5],inactive
same,Potency,[6],inactive
same,Potency,[7],inactive
same,Potency,[8],inactive
same,max response,[9],-12.3%
same,Potency,[11],inactive
same,Potency,[12],inactive
same,Potency,[13],inactive
same,Potency,[18],inactive
same,Potency,[14],inactive
same,Potency,[15],inactive
same,Potency,[19],inactive
same,Potency,[20],inactive
same,Potency,[17],inactive
CC1(C)C(=O)N(c2ccc(C#N)c(C(F)(F)F)c2)C(=S)N1c1ccc(C(N)=O)c(F)c1,Potency,[1],inactive
same,Potency,[2],inactive
same,Potency,[3],inactive
same,Potency,[4],inactive
same,outcome,[5],inactive
same,Potency,[6],inactive
same,Potency,[7],inactive
same,Potency,[8],inactive
same,max response,[9],4.24%
same,max response,[10],0.467%
same,Potency,[11],inactive
same,Potency,[12],inactive
same,Potency,[13],inactive
same,Potency,[18],inactive
same,Potency,[14],inactive
same,Potency,[15],inactive
same,Potency,[19],inactive
same,Potency,[20],inactive
same,Potency,[17],inactive
Cc1cccc(NC(=O)NC2N=C(c3ccccc3)c3ccccc3N(CC(=O)c3ccccc3C)C2=O)c1 (stereo not given),Potency,[1],inactive
same,Potency,[2],inactive
same,Potency,[3],inactive
same,Potency,[4],inactive
same,outcome,[5],inactive
same,Potency,[6],inactive
same,Potency,[7],inactive
same,Potency,[8],inactive
same,max response,[9],0.833%
same,outcome,[10],inactive
same,Potency,[11],inactive
same,Potency,[12],inactive
same,Potency,[13],inactive
same,Potency,[18],inactive
same,Potency,[14],inactive
same,Potency,[15],inactive
same,Potency,[19],inactive
same,Potency,[20],inactive
same,Potency,[17],inactive
CC(=O)C1CCC2C3CCC4C[C@@H](O)CCC4(C)C3CCC12C (stereo not given in full),Potency,[3],inactive
same,Potency,[4],inactive
same,outcome,[5],inactive
same,Potency,[6],inactive
same,Potency,[7],inactive
same,Potency,[8],inactive
same,max response,[9],3.25%
same,outcome,[10],inactive
same,Potency,[11],inactive
same,Potency,[16],inactive
same,Potency,[12],inactive
same,Potency,[13],inactive
same,Potency,[18],inactive
same,Potency,[14],inactive
same,Potency,[15],inactive
same,Potency,[19],inactive
same,Potency,[20],inactive
same,Potency,[17],inactive
COC(=O)C12C(=O)C(C)(O)C(=O)C1(C)C(C)=CC1C3(C=O)CCC(OC(C)=O)C(C)(C)C3CCC12C (stereo not given),Potency,[3],inactive
same,Potency,[4],inactive
same,outcome,[5],inactive [at 25.7 µM]
same,Potency,[6],inactive
same,Potency,[7],inactive
same,Potency,[8],inactive
same,max response,[9],-2.11%
same,max response,[10],-2.03%
same,Potency,[11],inactive
same,Potency,[16],inactive
same,Potency,[12],inactive
same,Potency,[13],inactive
same,Potency,[18],inactive
same,Potency,[14],inactive
same,Potency,[15],inactive
same,Potency,[19],inactive
same,Potency,[20],inactive
same,Potency,[17],inactive
Cc1c(N[C@@H](c2nnc(-c3ccc(C#N)cc3)o2)[C@H](C)O)ccc(C#N)c1Cl,Potency,[1],inactive
same,Potency,[2],inactive
same,Potency,[3],inactive
same,Potency,[4],inactive
same,outcome,[5],inactive
same,Potency,[6],inactive
same,Potency,[7],inactive
same,Potency,[8],inactive
same,outcome,[9],inactive
same,max response,[10],4.88%
same,Potency,[11],inactive
same,Potency,[16],inactive
same,Potency,[12],inactive
same,Potency,[13],inactive
same,Potency,[18],inactive
same,Potency,[14],inactive
same,Potency,[15],inactive
same,Potency,[19],inactive
same,Potency,[20],inactive
same,Potency,[17],inactive
CN1C(=O)C(Cc2ccc3ccccc3c2)N=C(c2ccc(O)cc2)c2cc(Cl)ccc21 (stereo not given),Potency,[2],inactive
same,Potency,[3],inactive
same,Potency,[4],inactive
same,outcome,[5],inactive
same,Potency,[6],inactive
same,Potency,[7],inactive
same,Potency,[8],inactive
same,max response,[9],-21.8%
same,max response,[10],-0.878%
same,Potency,[11],inactive
same,Potency,[16],inactive
same,Potency,[12],inactive
same,Potency,[13],inactive
same,Potency,[18],inactive
same,Potency,[14],inactive
same,Potency,[15],inactive
same,Potency,[19],inactive
same,Potency,[20],inactive
same,Potency,[17],inactive
c1ccc(C2(c3ccccc3)OC[C@@H]([C@H]3CCCCN3)O2)cc1,Potency,[1],inactive
same,Potency,[2],inactive
same,Potency,[3],inactive
same,Potency,[4],inactive
same,outcome,[5],inactive
same,Potency,[6],inactive
same,Potency,[7],inactive
same,Potency,[8],inactive
same,max response,[9],-2.49%
same,max response,[10],0.771%
same,Potency,[11],inactive
same,Potency,[16],inactive
same,Potency,[12],inactive
same,Potency,[13],inactive
same,Potency,[18],inactive
same,Potency,[14],inactive
same,Potency,[15],inactive
same,Potency,[19],inactive
same,Potency,[20],inactive
same,Potency,[17],inactive
